PubChem BioAssay AID1159580 (chemical genetic matrix, 2015)
About 2,000 (36%) of roughly 5,500 compounds were called active. Not shown: some 18% with an inconclusive outcome. Rule as the data show it: active = normalized growth mostly below about 0.91 (no sharp cut-off); inconclusive = no clear call, values can overlap the other calls; inactive = mostly above about 0.92. Some of the results follow.

Test: chemical genetic growth profiling, strain panel (AID 1159580);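 also: tested at 20 µM; growth read once vehicle control cultures reached saturation at 30 °C; 1 = growth at the plate median or of vehicle wells; lower values mean less growth of the strain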
Conditions: S. cerevisiae deletion strains, growth OD

Measured: normalized growth

COc1ccc([C@H]2Oc3c(I)c(OC)cc(OC)c3C[C@@H]2O)cc1OC
inactive: locus YAL021C, strain ccr4, stronger effect = lower value 1.01 | locus YAL026C, strain drs2, stronger effect = lower value 1.01 | locus YAL030W, strain snc1, stronger effect = lower value 1.01 | locus YBL061C, strain skt5, stronger effect = lower value 1.01 | locus YBR009C, strain hhf1, stronger effect = lower value 1.01 | locus YBR021W, strain FUR4, stronger effect = lower value 1 | locus YBR023C, strain chs3, stronger effect = lower value 1.01 | locus YBR171W, strain sec66, stronger effect = lower value 1.01 | locus YBR229C, strain ROT2, stronger effect = lower value 1 | locus YBR231C, strain swc5, stronger effect = lower value 1.01 | locus YBR279W, strain paf1, stronger effect = lower value 1.03 | locus YCL011C, strain gbp2, stronger effect = lower value 1.02 | locus YCL016C, strain dcc1, stronger effect = lower value 1.02 | locus YCL029C, strain bik1, stronger effect = lower value 1.03 | locus YCL061C, strain MRC1, stronger effect = lower value 1.02 | locus YCL069W, strain vba3, stronger effect = lower value 1.02 | locus YCR088W, strain abp1, stronger effect = lower value 1.01 | locus YDL005C, strain med2, stronger effect = lower value 1.01 | locus YDL035C, strain GPR1, stronger effect = lower value 1.07 | locus YDL040C, strain nat1, stronger effect = lower value 1.01 | locus YDL074C, strain BRE1, stronger effect = lower value 1.1 | locus YDL101C, strain DUN1, stronger effect = lower value 1 | locus YDL134C, strain PPH21, stronger effect = lower value 1.03 | locus YDL185W, strain tfp1, stronger effect = lower value 1.03 | locus YDL192W, strain arf1, stronger effect = lower value 1.04 | locus YDR001C, strain nth1, stronger effect = lower value 1.02 | locus YDR069C, strain doa4, stronger effect = lower value 1.01 | locus YDR101C, strain arx1, stronger effect = lower value 1.04 | locus YDR137W, strain rgp1, stronger effect = lower value 0.982 | locus YDR150W, strain NUM1, stronger effect = lower value 1.02 | locus YDR159W, strain sac3, stronger effect = lower value 0.98 | locus YDR162C, strain NBP2, stronger effect = lower value 1.04 | locus YDR195W, strain ref2 1.01 | locus YDR297W, strain sur2, stronger effect = lower value 1.01 | locus YDR318W, strain mcm21, stronger effect = lower value 1.02 | locus YDR334W, strain swr1, stronger effect = lower value 1.02 | locus YDR335W, strain msn5, stronger effect = lower value 1.01 | locus YDR388W, stronger effect = lower value 1.02 | locus YDR392W, strain spt3, stronger effect = lower value 0.895 | locus YDR502C, strain sam2, stronger effect = lower value 1.02 | locus YEL003W, strain gim4, stronger effect = lower value 1.01 | locus YEL037C, strain rad23, stronger effect = lower value 1.01 | locus YEL061C, strain CIN8 (second series), stronger effect = lower value 1.02 | locus YER015W, strain faa2, stronger effect = lower value 1.02 | locus YER016W, strain bim1, stronger effect = lower value 1 | locus YER110C, stronger effect = lower value 1 | locus YER111C, strain swi4, stronger effect = lower value 1.01 | locus YER155C, strain BEM2 (second series), stronger effect = lower value 1 | locus YER155C, strain BEM2, stronger effect = lower value 0.996 | locus YER167W, strain BCK2, stronger effect = lower value 1.01 | locus YFR010W, strain ubp6, stronger effect = lower value 1.01 | locus YGL078C, strain dbp3, stronger effect = lower value 0.999 | locus YGL086W, strain mad1, stronger effect = lower value 0.997 | locus YGL167C, strain pmr1, stronger effect = lower value 1.01 | locus YGL173C, strain kem1, stronger effect = lower value 1.01 | locus YGL227W, strain vid30, stronger effect = lower value 1.02 | locus YGL240W, strain doc1, stronger effect = lower value 1.01 | locus YGL248W, strain PDE1, stronger effect = lower value 1.04 | locus YGL253W, strain hxk2, stronger effect = lower value 1.01 | locus YGR135W, strain pre9, stronger effect = lower value 1.03 | locus YGR252W, strain gcn5, stronger effect = lower value 1.06 | locus YHR013C, strain ard1, stronger effect = lower value 1.02 | locus YHR027C, strain rpn1, stronger effect = lower value 1.01 | locus YHR030C, strain SLT2, stronger effect = lower value 1 | locus YHR079C, strain IRE1 (second series), stronger effect = lower value 1.01 | locus YHR094C, strain hxt1, stronger effect = lower value 1.01 | locus YHR129C, strain ARP1, stronger effect = lower value 1.03 | locus YHR142W, strain chs7, stronger effect = lower value 1.03 | locus YHR200W, strain rpn10, stronger effect = lower value 1.07 | locus YIL066C, strain RNR3, stronger effect = lower value 1.02 | locus YIL073C, strain SPO22, stronger effect = lower value 1.08 | locus YIL125W, strain kgd1, stronger effect = lower value 1.03 | locus YIR030C, strain dcg1, stronger effect = lower value 1.03 | locus YJL092W, strain hpr5, stronger effect = lower value 1.01 | locus YJL095W, strain BCK1 (second series), stronger effect = lower value 1.02 | locus YJL095W, strain BCK1, stronger effect = lower value 1.05 | locus YJL115W, strain asf1, stronger effect = lower value 1.02 | locus YJL129C, strain trk1, stronger effect = lower value 1.02 | locus YJL134W, strain LCB3, stronger effect = lower value 1 | locus YJL154C, strain vps35, stronger effect = lower value 1.01 | locus YJL164C, strain tpk1, stronger effect = lower value 1.01 | locus YJL166W, strain qcr8, stronger effect = lower value 1.01 | locus YJL168C, strain set2, stronger effect = lower value 1.02 | locus YJL187C, strain SWE1 (second series), stronger effect = lower value 1 | locus YJL187C, strain SWE1, stronger effect = lower value 1.01 | locus YJR075W, strain HOC1, stronger effect = lower value 1.03 | locus YKL009W, strain mrt4, stronger effect = lower value 0.912 | locus YKL068W, stronger effect = lower value 0.976 | locus YKL085W, strain MDH1 (second series), stronger effect = lower value 0.971 | locus YKL085W, strain MDH1, stronger effect = lower value 0.971 | locus YKL160W, strain elf1, stronger effect = lower value 1.02 | locus YKR001C, strain vps1, stronger effect = lower value 1.06 | locus YKR026C, strain gcn3, stronger effect = lower value 1 | locus YKR091W, strain srl3, stronger effect = lower value 1.01 | locus YLL001W, strain dnm1, stronger effect = lower value 1.02 | locus YLL026W, stronger effect = lower value 1 | locus YLL041C, strain sdh2, stronger effect = lower value 1.01 | locus YLR027C, strain aat2, stronger effect = lower value 1.01 | locus YLR039C, strain RIC1, stronger effect = lower value 1.2 | locus YLR058C, strain SHM2, stronger effect = lower value 1.02 | locus YLR102C, strain apc9, stronger effect = lower value 1.01 | locus YLR221C, strain rsa3, stronger effect = lower value 1.02 | locus YLR258W, strain gsy2, stronger effect = lower value 1 | locus YLR262C, strain YPT6 (second series), stronger effect = lower value 1.01 | locus YLR268W, strain sec22, stronger effect = lower value 1.05 | locus YLR320W, strain mms22, stronger effect = lower value 1.03 | locus YLR330W, strain CHS5, stronger effect = lower value 1.02 | locus YLR342W, strain FKS1 (second series), stronger effect = lower value 1.06 | locus YLR342W, strain FKS1, stronger effect = lower value 1.01 | locus YLR357W, strain rsc2, stronger effect = lower value 1.03 | locus YLR370C, strain arc18, stronger effect = lower value 1.01 | locus YLR371W, strain rom2, stronger effect = lower value 1.05 | locus YLR384C, strain iki3, stronger effect = lower value 1.01 | locus YLR418C, strain cdc73, stronger effect = lower value 1.05 | locus YML016C, strain PPZ1, stronger effect = lower value 1.01 | locus YML032C, strain rad52, stronger effect = lower value 1.03 | locus YML120C, strain ndi1, stronger effect = lower value 1.01 | locus YML124C, strain tub3, stronger effect = lower value 1.02 | locus YMR058W, strain fet3, stronger effect = lower value 1.01 | locus YMR078C, strain ctf18, stronger effect = lower value 1.01 | locus YMR125W, strain sto1, stronger effect = lower value 1.03 | locus YMR129W, stronger effect = lower value 1.01 | locus YMR205C, strain PFK2, stronger effect = lower value 1.01 | locus YMR223W, strain ubp8, stronger effect = lower value 1.06 | locus YMR231W, strain pep5, stronger effect = lower value 1 | locus YMR263W, strain SAP30, stronger effect = lower value 1.04 | locus YMR307W, strain GAS1, stronger effect = lower value 1.2 | locus YNL067W, strain RPL9B, stronger effect = lower value 1.02 | locus YNL071W, strain lat1, stronger effect = lower value 1.01 | locus YNL128W, strain TEP1, stronger effect = lower value 1.04 | locus YNL209W, strain ssb2, stronger effect = lower value 1.04 | locus YNL233W, strain BNI4, stronger effect = lower value 1.04 | locus YNL248C, strain rpa49, stronger effect = lower value 1.01 | locus YNL250W, strain rad50, stronger effect = lower value 0.961 | locus YNL271C, strain bni1, stronger effect = lower value 1.03 | locus YNL298W, strain CLA4, stronger effect = lower value 0.985 | locus YNL307C, strain MCK1, stronger effect = lower value 1.01 | locus YNL322C, strain KRE1 (second series), stronger effect = lower value 1.01 | locus YNR049C, strain mso1, stronger effect = lower value 1.01 | locus YNR052C, strain pop2, stronger effect = lower value 1.01 | locus YOL006C, strain TOP1, stronger effect = lower value 1.23 | locus YOL012C, strain htz1 0.906 | locus YOL147C, strain pex11, stronger effect = lower value 1.02 | locus YOR001W, strain rrp6, stronger effect = lower value 0.997 | locus YOR061W, strain CKA2, stronger effect = lower value 0.999 | locus YOR069W, strain VPS5, stronger effect = lower value 1.02 | locus YOR070C, strain gyp1, stronger effect = lower value 1.02 | locus YOR080W, strain dia2, stronger effect = lower value 1.01 | locus YOR083W, strain WHI5, stronger effect = lower value 1.03 | locus YOR106W, strain vam3, stronger effect = lower value 1.03 | locus YOR136W, strain idh2, stronger effect = lower value 1.02 | locus YOR144C, strain elg1, stronger effect = lower value 1.04 | locus YOR184W, strain ser1, stronger effect = lower value 1.08 | locus YOR265W, strain rbl2, stronger effect = lower value 1 | locus YOR270C, strain vph1, stronger effect = lower value 1.04 | locus YOR290C, strain snf2, stronger effect = lower value 1.01 | locus YOR316C, strain cot1, stronger effect = lower value 1.04 | locus YPL051W, strain arl3, stronger effect = lower value 0.993 | locus YPL055C, strain LGE1, stronger effect = lower value 1.12 | locus YPL078C, strain atp4, stronger effect = lower value 1.02 | locus YPL106C, strain sse1, stronger effect = lower value 1.01 | locus YPL240C, strain hsp82, stronger effect = lower value 1.01 | locus YPR119W, strain clb2, stronger effect = lower value 1.03 | locus YPR141C, strain kar3, stronger effect = lower value 1.02 | locus YPR163C, strain tif3, stronger effect = lower value 1.02 | locus YPR167C, strain met16, stronger effect = lower value 1.04 | strain wtn01, stronger effect = lower value 1.02
